Results reported in the supplement of paper PMC3334620.
The full ranking holds about 33,000 sequences; the median of “E-score (-0.5 to 0.5)” is about -0.016, and the highest 2% start at about 0.32. Only a selection was taken, and the highest values are over-represented in it overall.

biological target: T1, Stp1 (UniProt B3LFK1); test: PBM E-score (8-mer binding enrichment) (E-score (-0.5 to 0.5)); higher = stronger / more preferred TF binding; conditions: protein concentration: 200 nM; construct: GST-full length
T1 sequence: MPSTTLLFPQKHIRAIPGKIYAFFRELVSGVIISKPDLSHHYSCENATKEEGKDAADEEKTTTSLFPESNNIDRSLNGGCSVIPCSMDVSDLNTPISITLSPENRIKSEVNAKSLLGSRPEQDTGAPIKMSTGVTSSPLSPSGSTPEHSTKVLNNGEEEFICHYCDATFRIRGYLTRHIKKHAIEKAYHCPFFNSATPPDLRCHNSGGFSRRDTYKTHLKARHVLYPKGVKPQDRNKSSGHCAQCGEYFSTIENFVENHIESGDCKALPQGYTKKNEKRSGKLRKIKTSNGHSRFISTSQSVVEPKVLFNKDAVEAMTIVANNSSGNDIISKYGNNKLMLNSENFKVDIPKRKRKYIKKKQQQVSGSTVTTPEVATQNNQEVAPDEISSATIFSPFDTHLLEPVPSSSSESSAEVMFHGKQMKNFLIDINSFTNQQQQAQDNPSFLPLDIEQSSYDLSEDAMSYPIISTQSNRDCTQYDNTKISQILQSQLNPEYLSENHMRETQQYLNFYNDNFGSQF
Procedure: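 Universal 'all 10-mer' protein binding microarrays (Agilent AMADID 015681) probed with GST-tagged S. cerevisiae TFs (full-length or DBD) made by in vitro transcription/translation (PURExpress), about 100-200 nM. Bound TF was detected with fluorescent anti-GST. Each ungapped 8-mer (which stands for itself and its reverse complement) is scored by the PBM enrichment score (E-score), a modified Wilcoxon-Mann-Whitney statistic from -0.5 to +0.5, computed with the Universal PBM Analysis Suite. Scale: above 0.35 generally sequence-specific binding.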

Row | Sequence | PBM E-score
1 | AAAGCGGA | 0.0227
2 | CGGCCGTA | 0.37
3 | AATACGGC | 0.453
4 | AACGGCAG | 0.384
5 | CGCGGCCG | 0.321
6 | GCGGCTCA | 0.461
7 | ACCGTACA | 0.117
8 | AGAGAGCA | -0.213
9 | CAATGCCC | 0.136
10 | ACCGTAGC | -0.138
11 | AGTATTGA | 0.0696
12 | GGCGGGCA | 0.0418
13 | ACACCGCG | 0.0308
14 | ATCGTACA | 0.0995
15 | AGCACCGA | 0.0493
16 | ATGTTACA | 0.182
17 | CGTAAGGA | -0.0941
18 | CCCCCGCG | -0.0598
19 | AGCGCCAA | -0.059
20 | CAACGGTA | -0.266
21 | GAGACGAC | -0.104
22 | GAAATGCC | 0.358
23 | AGGCGCCC | 0.232
24 | CGCCGCCC | 0.346
25 | TAAGATTA | 0.0404
26 | ATGCCCTA | 0.168

Row | Sequence | PBM E-score
27 | ACGCGCAG | -0.103
28 | CAGAGCCG | 0.338
29 | CGCGCCGC | 0.483
30 | TCGCCGAA | 0.105
31 | CTTATTGC | 0.0179
32 | GCTCAGAA | 0.00512
33 | AACCGTAT | -0.0259
34 | AACAGCGT | 0.0405
35 | AACGGCGC | 0.477
36 | GGCGGCAA | 0.286
37 | GCTTTGTA | 0.135
38 | AGGCTCTA | 0.15
39 | ACCGTCGC | 0.0157
40 | AAGTCAGC | 0.0691
41 | CGGCTTAA | 0.318
42 | ACCGCGAT | 0.0376
43 | GTGGGCAA | -0.0572
44 | AAGCGCTT | 0.0783
45 | ACGTCAAC | 0.0286
46 | GAGGCGGA | -0.00688
47 | CGATCAAG | -0.0842
48 | AGGCAACA | 0.143
49 | CACCTCCG | -0.0858
50 | CCTGCGAC | -0.287
51 | GAGACGTA | -0.074
52 | ATCTTTGC | 0.262

Row | Sequence | PBM E-score
53 | GGACTCTA | -0.344
54 | AGCAACCC | -0.306
55 | CAAGCGCG | 0.124
56 | GCGCACGC | -0.0354
57 | CTCGCCGA | -0.0672
58 | GCTGATCC | -0.116
59 | CCGGCAGA | -0.0739
60 | CGGAGCCG | 0.302
61 | ACAGCCGA | -0.0659
62 | ACGCGCCT | 0.34
63 | AGGTAGCG | -0.105
64 | CAACCAGG | -0.196
65 | AAAGGCGA | 0.0862
66 | GGTGGTTA | 0.00324
67 | GCGATGTA | 0.16
68 | ATCGGCGA | 0.0557
69 | ATATATTA | 0.329
70 | TCAATGAA | 0.0662
71 | CGGCCAGC | -0.206
72 | CCAAACTA | -0.0843
73 | GCCATACC | -0.0417
74 | ACACACGT | 0.0897
75 | CTCGGCTC | 0.029
76 | ATTTATTA | 0.324
77 | AAGATTAA | 0.084
78 | CCGGCACG | 0.27

Row | Sequence | PBM E-score
79 | ACAAACGG | 0.352
80 | CCCGTAAC | -0.112
81 | AACGCGGA | 0.0987
82 | AATTTGGG | -0.0818
83 | GCGATGCC | 0.319
84 | ACGGCCGT | 0.401
85 | CCACACGC | 0.158
86 | CCCTACAG | -0.178
87 | CGACTCGA | -0.115
88 | AGCCGTAT | 0.435
89 | GGCCGTGA | 0.126
90 | ATAGCGCC | 0.357
91 | AGCCTTAC | -0.022
92 | CCGCGGCG | 0.435
93 | TCACGGAA | 0.173
94 | GCCGCGCA | 0.476
95 | ACGCCGCA | 0.476
96 | CTCGCCTC | 0.00469
97 | CACCCAGA | -0.257
98 | CGGCTCAG | 0.379
99 | AGCGGCCG | 0.285
100 | CCGAACGC | 0.226
101 | AGAACGGG | -0.129
102 | ACCAAGTG | -0.0911
103 | AGGACCAT | -0.113
104 | GAAACGGA | 0.132

Row | Sequence | PBM E-score
105 | AGCGTGCG | 0.237
106 | CCTACTGC | 0.107
107 | AGGGCACA | 0.334
108 | AGTTCAAT | -0.0607
109 | AGACGGCT | 0.343
110 | AAGAGCCG | 0.336
111 | AGCGCCTG | -0.0292
112 | AAGGCAGG | -0.236
113 | ACGGCTTG | 0.335
114 | AAGGCGAT | 0.329
115 | AATCGATG | 0.174
116 | AAATTTCT | -0.0455
117 | CGGCACCA | 0.462
118 | GGGCCTGA | -0.296
119 | CTGATGCC | 0.187
120 | CGGCGAGC | 0.307
121 | AACCTCTA | -0.104
122 | TGCGCGCA | 0.133
123 | AAAGCCTC | 0.204
124 | AGAGTGTC | 0.0784
125 | CAACGGAG | -0.0687
126 | CGCGCGGA | 0.256
127 | CGGCTTAG | 0.0549
128 | CCGGCGTA | 0.0906
129 | CACGCCGA | 0.0798
130 | ACCGCAGC | -0.119

Row | Sequence | PBM E-score
131 | AGGTGAAG | -0.132
132 | AATATCGT | 0.141
133 | GCTTGCCA | -0.0643
134 | GACGCGCA | -0.105
135 | CTGAAGGC | -0.14
136 | ATGCCGTG | 0.484
137 | CGGAAACA | -0.0866
138 | AGCACTAA | 0.132
139 | CACTGCCC | -0.071
140 | CGCCGCTA | 0.299
141 | CGGCGCAG | 0.428
142 | TATTGAGA | 0.0944
143 | ACCCGCAC | 0.129
144 | AAGGCCGC | 0.314
145 | ACATGGCC | 0.147
146 | GGGCGATA | -0.147
147 | CGGCTTCA | 0.368
148 | CGCCTCGA | 0.205
149 | AGAGGCGG | 0.061
150 | CCGGCTTC | -0.0259
151 | TATTAGCA | 0.0213
152 | AACGAGAC | -0.0773
153 | AAGCGCCG | 0.465
154 | CCGTGACG | 0.109
155 | CCAAGGCC | 0.171
156 | ATTGCGCA | -0.0299

Row | Sequence | PBM E-score
157 | AAGCGCCT | 0.272
158 | CAAATTGC | 0.115
159 | GGTGGTGA | -0.125
160 | GCTCAACA | 0.00726
161 | AAAAGCCG | 0.326
162 | ACGGCTTA | 0.375
163 | GGTTTATA | 0.0512
164 | ACCTTGTA | 0.0137
165 | TGACCGCA | 0.025
166 | CGGCAACC | 0.266
167 | ACCTTTCT | -0.0776
168 | GCCTGGAA | -0.133
169 | CGGCACCG | 0.437
170 | CCAACCTA | -0.175
171 | AGCGCGGC | 0.402
172 | GGAAACTA | -0.133
173 | GATAGGGC | 0.0849
174 | ACTGCCGG | 0.0822
175 | AACCGCCG | 0.324
176 | GCAACGGC | 0.411
